In all, about 290,000 compounds went through this assay and about 3,000 (1%) were called active. Many of the other results were omitted from the sample, so actives are more common in it than they were. A number with no mark means an inactive call. Rule as the data show it: active = inhibition mostly above about 36% (no sharp cut-off); inactive = mostly below about 34%.

This assay can be described thus: inhibition of NOD1-driven NF-kB reporter – cell-based, luminescence, uHTS, primary screen (AID 1578).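 Also: HEK-293T reporter cells stimulated with the NOD1 agonist gamma-tri-DAP.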 As to conditions: NOD1-driven NF-kB luciferase reporter cells, at 4 µM, hits give high values. Background: A reporter such as luciferase makes a cellular process visible.
In the case of `CSc1ccc(Cl)c(C(=O)OCC(=O)N(C)CCC#N)c1`, the inhibition (commonly the drop in the measured response relative to a control, in per cent) was -28.1%.
With `Cc1cccc(C)c1NC(=O)CCCN1C(=O)C(c2ccccc2)Oc2cccnc21` (stereo not given) the figure was -12.2%; with `COc1cc(-c2nnc3sc(C4CCCCC4)nn23)cc(OC)c1OC`, -20.6%.
In the case of `COCCn1c(C)cc(C2=NNC(=NC3CC3)SC2)c1C`, the inhibition was 107% (active).
For `CC(=O)Nc1cc(-c2ccc(Cl)cc2)nn1-c1ccccc1`, the inhibition is -11.7%.
On to `CCCCNC(=O)Nc1c(C(=O)OCC)[nH]c2ccccc12`, for which the inhibition was -25.1%.
As for `CCOC(=O)CC1C(=O)NCCN1c1nc2ccc(C)cn2c(=O)c1/C=C1\SC(=S)N(CC(C)C)C1=O` (stereo not given), the inhibition was 3.2%.
With `COC(=O)N/N=C/c1cn(CCCOc2ccccc2)c2ccccc12` the figure was 25.7%; with `CCOc1ccc(S(=O)(=O)NCCSCc2ccco2)cc1`, 3.8%; with `COc1ccc(OC)c(NC(=O)Cc2c(C(=O)O)n(C)c3ccccc23)c1`, -25.2%.
With `CCOc1ccc(OCC)c(N=c2oc3c(C)ncc(CO)c3cc2C(N)=O)c1` the figure was 23.3%; with `CCC(=O)Nc1nc2ccc3sc(C)nc3c2s1`, 17.2%; with `CCCCc1nc2ccc(S(=O)(=O)O)cc2[nH]1`, 7.8%.
For the molecule `COc1ccc(-c2cc(C3CCN(c4cc(Cl)nc(N)n4)CC3)[nH]n2)cc1`, the inhibition was 25.9%.
`CCCCn1c(NC(=O)c2ccccc2Cl)c(C#N)c2nc3ccccc3nc21`: the inhibition was 20%.
With `CN1/C(=C/c2cccc[n+]2C)Sc2ccccc21` the figure was -2.3%.
On to `CC(=O)c1c(C)[nH]c(C(=O)Nc2ccccc2Cl)c1C`, for which the inhibition was -16.6%.
With `Cc1nc(-c2ccc(C(=O)Nc3cccc(F)c3)cc2)cs1` the figure was 26.3%; with `O=C(/C=C/c1ccc(OCCCF)cc1)Nc1ccnc(-c2cccnc2)n1`, 8.2%.
With `COc1cc(C(=O)NS(=O)(=O)c2ccccc2C)ccc1Cc1cn(C)c2ccc(NC(=O)OC3CCCC3)cc12` the figure was 39.2% (active).
With `CNC(=S)N/N=C1\C(=O)c2cccc3cccc1c23` the figure was 98.1% (active).
Regarding `CC(CNC(=O)COc1ccccc1)OC(=O)Nc1cccc(Cl)c1` (stereo not given), the inhibition was 16.6%.
Turning to `CCCCc1c(O)nc(SCC(=O)c2ccccc2)n(-c2ccccc2)c1=O`, the inhibition is -1.5%.
In the case of `O=C1NC(=S)N/C1=C/c1cccnc1`, the inhibition is 16.2%.
Consider `COc1ccc(NC(=O)c2ccc(S(=O)(=O)N(C)C)cc2)cc1`, for which the inhibition is -41.1%.
With `Cc1ccc(S(=O)(=O)Nc2nc3ccccc3nc2NCC2CCCO2)c(C)c1` (stereo not given) the figure was -1.8%; with `CC(=O)Nc1ccc(S(=O)(=O)Nc2ccc3c(c2)OCCO3)cc1`, -25%.
With `Cc1ccc(C(C#N)c2ccc3c(C(F)(F)F)cc(C(F)(F)F)nc3n2)cc1` (stereo not given), the inhibition was 30%.
With `Cc1csc(NC(=O)c2ccc(=O)[nH]c2)n1` the figure was -4.6%.
With `Cc1nc2cc(NC(=O)Nc3ccccc3Cl)ccc2n1C` the figure was 53% (active); with `CCCCc1ccc(NC(=O)C(=O)NCCN2CCN(C(=O)c3ccc([N+](=O)[O-])cc3)CC2)cc1`, 0.1%; with `NC(=O)c1cccc(NC(=O)Nc2ccc(Cl)cc2)c1`, 9.4%.
With `CCOC(=O)C1(Cc2ccc(OC)cc2)CCN(C(=O)CCn2cccn2)CC1` the figure was 1.1%; with `CC(=O)Nc1ccc(NC(=O)Cc2ccc(-c3ccccc3)cc2)cc1`, -16.2%.
Consider `CCOc1ccc(CCNC(=O)COC(=O)C2CCN(S(=O)(=O)c3ccc(C)c(C)c3)CC2)cc1OCC`, for which the inhibition is -4.1%.
Consider `COc1ccc(CNCc2ccc3c(c2)OCO3)c(OC)c1OC`, for which the inhibition is -18%.
With `CN(C)c1nc(C=C(C#N)C#N)c(Cl)n1-c1ccc(F)cc1` the figure was 80.7% (active); with `Cc1ccccc1COC(=O)c1cc([N+](=O)[O-])ccc1N1CCOCC1`, -37.5%; with `Cc1noc(C)c1COC(=O)[C@@H](NC(=O)c1ccccc1Cl)C(C)C`, -17.3%.
For the molecule `COc1cccc(CN2CCNC(=O)C2CC(=O)N(C)C2CCCCC2)c1` (stereo not given), the inhibition was -1.2%.
With `Cc1ccc2[nH]c3c(=O)n(Cc4ccco4)cnc3c2c1` the figure was 1.2%; with `O=C(Nc1cnc2ccccc2c1)c1ccncc1`, -21.5%.
Regarding `CC(Oc1ccc(Cl)cc1Cl)c1nc(-c2ccc(NC(=O)c3ccccn3)cc2)no1` (stereo not given), the inhibition is -18.6%.
With `Cc1cc(C)cc(C(=O)NCc2ccc3c(c2)OCO3)c1` the figure was -31%; with `CCc1ccc(NC(=O)c2cnn3ccccc23)cc1`, 50.8%; with `COc1ccc(OCCN2CCN(C(=O)c3ccc(OC)c(OC)c3)CC2)cc1`, -11.7%.
For `CCOC(=O)c1c(/N=C/c2ccccc2O)sc2c1CCC2`, the inhibition is 8.8%.
With `COc1ccc(C(=O)n2cnc3ccccc32)cc1`, the inhibition is -10.8%.
With `Oc1c(Br)cc(Br)cc1C=Nc1ccc2[nH]ncc2c1` the figure was 8.5%; with `O=C(O)c1ccc(COc2ccc3c(c2)CCC3)cc1`, -2.9%.
With `O=C(O)c1ccc(-c2nc3scc(-c4ccccc4)c3c(=O)[nH]2)cc1` the figure was -3.4%.
Consider `CN(C)C(=O)Nc1ccccc1CC[N+](=O)[O-]`, for which the inhibition is -28.5%.
Turning to `CCC(=O)N1c2ccc(S(=O)(=O)N3CCN(c4ccccc4Cl)CC3)cc2CC1C` (stereo not given), the inhibition is 8.1%.
For `O=c1oc2ccccc2cc1-c1cn2ccccc2n1`, the inhibition was 64.7% (active).
With `Cn1nnnc1N=N/C(=N/Nc1ccccc1)c1ccccc1` the figure was -8.4%; with `CCOC(=O)COn1c(=O)c(-c2ccccc2)[n+]([O-])c2ccccc21`, 0.2%.
Take `Clc1ccc(CSc2nnc(-c3ccc4c(c3)OCO4)o2)cc1`: the inhibition is -7.9%.
With `CCCC(=O)C1=C(O)C(C(=O)OC)C(C)(C)CC1=Nc1cccc2ccccc12` (stereo not given) the figure was 53.5% (active).
Turning to `COC(=O)c1cc(=O)n(Cc2ccc3c(c2)OCO3)c(=Nc2ccc(F)cc2)s1`, the inhibition is 48.7%.
With `CC(NC(=O)CCc1c[nH]c2ccccc12)c1ccccc1` (stereo not given) the figure was -38.3%; with `CCOn1c(-n2nc(C)cc2C)nc2ccccc2c1=O`, 0.7%.
With `Cc1ccc(C(O)c2nc3ccccc3n2C)cc1` (stereo not given) the figure was -7.9%; with `Cc1cc(=O)[nH]c(SCC(=O)Nc2ccc(F)c([N+](=O)[O-])c2)n1`, -19.5%; with `c1ccc2c(CCNc3ncnc4nc[nH]c34)cccc2c1`, 62% (active).
With `CCCCCCn1c(CN2CCCCC2C)nc2c1c(=O)n(C)c(=O)n2C` (stereo not given) the figure was -20.6%.
`O=C(COC(=O)c1ccc(S(=O)(=O)N2CCc3ccccc3C2)cc1)NC1CCS(=O)(=O)C1` (stereo not given): the inhibition was 3.9%.
With `Cc1cc(=O)n(C)c2ccc(S(=O)(=O)N3CCOCC3)cc12` the figure was -9%; with `Cc1ncoc1C(=O)N1CCCC(CCC(=O)NCc2ccc(F)c(F)c2)C1` (stereo not given), -31.1%; with `COc1ccc(Cc2nnc(SCC(=O)NC3CCCC3)o2)cc1`, 71.8% (active).
On to `CCOc1ccc(NC(=O)CCNC(=O)Cn2ccc3ccccc3c2=O)cc1`, for which the inhibition was -20.7%.
With `COc1ccc(C(=O)Nc2cc(C)on2)cc1[N+](=O)[O-]` the figure was -31.1%; with `Cc1ccc(-n2[nH]c(=O)c(-c3ccccn3)c2C)cc1`, 65.1% (active).
With `CCN(CC)S(=O)(=O)c1ccc(N=Cc2c(C)c(C#N)c(=O)n(C)c2O)cc1` the figure was -9.8%; with `Nc1ccc(-c2nc3ccc(C(=O)O)cc3s2)cc1`, 89.8% (active); with `O=C1OCCC1Sc1nnc(-c2ccc3c(c2)OCO3)o1` (stereo not given), -4.4%.
`Cc1cc(C)c(NC(=O)c2ccc3c(c2)C(=O)N(Cc2cccnc2)C3=O)c(C)c1`: the inhibition is -0.6%.
With `COCCN(Cc1cc2cc(C)ccc2n2nnnc12)C(=S)Nc1ccc(C)cc1` the figure was 10.5%.
With `CC(=O)Nc1ccc(Oc2cnccn2)cc1` the figure was -8.8%.
In the case of `COC(=O)c1ccccc1NC(=O)NCc1ccccn1`, the inhibition is -25.3%.
For `CN(C)S(=O)(=O)c1cccc(NC(=O)c2cnccn2)c1`, the inhibition is -27.8%.
Regarding `CCNC1=C(Cl)C(=O)c2ccccc2C1=O`, the inhibition is 4.8%.
With `O=C(Nc1nc2cc3c(cc2s1)OCCO3)c1ccc([N+](=O)[O-])o1` the figure was -22.1%.
With `COc1cccc(/C=N/Nc2ncccc2[N+](=O)[O-])c1OC` the figure was 39.6% (active).
With `CCCc1cc(=O)[nH]c(/N=C(\N)Nc2ccccc2)n1` the figure was -6.1%.
On to `c1ccc(OCc2nc3c4c(ncn3n2)-c2ccccc2CC42CCCC2)cc1`, for which the inhibition is 19.6%.
Consider `O=C(NCc1ccccc1)C1CCCN(S(=O)(=O)c2ccc(-n3cnnn3)cc2)C1` (stereo not given), for which the inhibition was 34.5%.
With `CCOc1cc(Br)cc(C(c2c(C(=O)O)[nH]c3ccccc23)c2c(C(=O)O)[nH]c3ccccc23)c1O` the figure was 18%.
With `Cc1ccc(S(=O)(=O)/N=C(\CCl)N2CCOCC2)cc1` the figure was 72.3% (active).
With `COc1cccc(/C=N/Nc2nc(N3CCCC3)nc(N3CCCC3)n2)c1O` the figure was 29.2%; with `Cc1cccc(NC(=O)C2COc3ccccc3O2)c1` (stereo not given), -23%.
Take `Brc1ccc(OCc2cn3ccccc3n2)cc1`: the inhibition is -41.6%.
On to `CN1C2CCC1/C(=C\c1ccccc1F)C(=O)/C2=C/c1ccccc1F`, for which the inhibition is 34.2%.
On to `CCOC(=O)c1c(C)[nH]c2c1-c1ccccc1C(=O)C2=O`, for which the inhibition is 106% (active).
As to `CC(C)(C)OC(=O)N/N=C/c1cccn1-c1ccc([N+](=O)[O-])cc1`, the inhibition is -6.6%.
With `COc1ccc(-n2c(SCC(=O)Nc3ncc(Cl)cc3Cl)nc3ccccc32)cc1` the figure was 58.9% (active).

These data come from PubChem BioAssay AID1578 (Sanford-Burnham Center for Chemical Genomics, 2009).
